PMC9911399, “Two distinct binding modes provide the RNA-binding protein RbFox with extraordinary sequence specificity”
Changes are numbered by the printed parent chain; changes in the protein carry UniProt numbers. Whole data set: some 16,000 sequences, median “ka relative to ugcaugu” near 0.096, cut for the highest 2% near 0.35. Many of the other results were omitted from the sample, so the highest values are more common in it than they were.

T1: RBFOX1 RRM RbFoxmut (Fox-RRM*) (Homo sapiens, UniProt Q9NWB1 109-208, R118D;E147R;N151S;E152T)
T1 sequence: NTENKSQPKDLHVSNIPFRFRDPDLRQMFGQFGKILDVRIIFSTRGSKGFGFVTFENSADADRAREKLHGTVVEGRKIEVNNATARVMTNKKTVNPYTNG

B1: UACCCGA (DNA:RNA)
RNA: GGGAGACCGGAAUUCAGAUUGUCCUACCCGAUUAAAUCCCGUCGUAGCCACCA
DNA 1: CAATCTGAATTCCGGTCTCCC
DNA 2: TGGTGGCTACGACGGGATT
B2: GGUCCCA (DNA:RNA)
RNA: B1 RNA with U25G, A26G, C27U, G30C
DNA 1: CAATCTGAATTCCGGTCTCCC
DNA 2: TGGTGGCTACGACGGGATT
B3: GGAGCAG (DNA:RNA)
RNA: B1 RNA with U25G, A26G, C27A, C28G, G30A, A31G
DNA 1: CAATCTGAATTCCGGTCTCCC
DNA 2: TGGTGGCTACGACGGGATT
B4: UUAAUGC (DNA:RNA)
RNA: B1 RNA with A26U, C27A, C28A, C29U, A31C
DNA 1: CAATCTGAATTCCGGTCTCCC
DNA 2: TGGTGGCTACGACGGGATT
B5: GUAAUGC (DNA:RNA)
RNA: B1 RNA with U25G, A26U, C27A, C28A, C29U, A31C
DNA 1: CAATCTGAATTCCGGTCTCCC
DNA 2: TGGTGGCTACGACGGGATT
B6: UAAAUGC (DNA:RNA)
RNA: B1 RNA with C27A, C28A, C29U, A31C
DNA 1: CAATCTGAATTCCGGTCTCCC
DNA 2: TGGTGGCTACGACGGGATT
B7: GGAAUGC (DNA:RNA)
RNA: B1 RNA with U25G, A26G, C27A, C28A, C29U, A31C
DNA 1: CAATCTGAATTCCGGTCTCCC
DNA 2: TGGTGGCTACGACGGGATT
B8: GCAAUGC (DNA:RNA)
RNA: B1 RNA with U25G, A26C, C27A, C28A, C29U, A31C
DNA 1: CAATCTGAATTCCGGTCTCCC
DNA 2: TGGTGGCTACGACGGGATT
B9: UGAAUGC (DNA:RNA)
RNA: B1 RNA with A26G, C27A, C28A, C29U, A31C
DNA 1: CAATCTGAATTCCGGTCTCCC
DNA 2: TGGTGGCTACGACGGGATT
B10: GAAAUGC (DNA:RNA)
RNA: B1 RNA with U25G, C27A, C28A, C29U, A31C
DNA 1: CAATCTGAATTCCGGTCTCCC
DNA 2: TGGTGGCTACGACGGGATT
B11: GAAUGCU (DNA:RNA)
RNA: B1 RNA with U25G, C27A, C28U, C29G, G30C, A31U
DNA 1: CAATCTGAATTCCGGTCTCCC
DNA 2: TGGTGGCTACGACGGGATT
B12: GAAUUGC (DNA:RNA)
RNA: B1 RNA with U25G, C27A, C28U, C29U, A31C
DNA 1: CAATCTGAATTCCGGTCTCCC
DNA 2: TGGTGGCTACGACGGGATT
B13: GAUUGCU (DNA:RNA)
RNA: B1 RNA with U25G, C27U, C28U, C29G, G30C, A31U
DNA 1: CAATCTGAATTCCGGTCTCCC
DNA 2: TGGTGGCTACGACGGGATT
B14: GAUGCUU (DNA:RNA)
RNA: B1 RNA with U25G, C27U, C28G, G30U, A31U
DNA 1: CAATCTGAATTCCGGTCTCCC
DNA 2: TGGTGGCTACGACGGGATT
B15: CGAAUGC (DNA:RNA)
RNA: B1 RNA with U25C, A26G, C27A, C28A, C29U, A31C
DNA 1: CAATCTGAATTCCGGTCTCCC
DNA 2: TGGTGGCTACGACGGGATT
B16: AUGCCGC (DNA:RNA)
RNA: B1 RNA with U25A, A26U, C27G, A31C
DNA 1: CAATCTGAATTCCGGTCTCCC
DNA 2: TGGTGGCTACGACGGGATT
B17: ACACGGC (DNA:RNA)
RNA: B1 RNA with U25A, A26C, C27A, C29G, A31C
DNA 1: CAATCTGAATTCCGGTCTCCC
DNA 2: TGGTGGCTACGACGGGATT
B18: UUUUCCC (DNA:RNA)
RNA: B1 RNA with A26U, C27U, C28U, G30C, A31C
DNA 1: CAATCTGAATTCCGGTCTCCC
DNA 2: TGGTGGCTACGACGGGATT
B19: GGGACUG (DNA:RNA)
RNA: B1 RNA with U25G, A26G, C27G, C28A, G30U, A31G
DNA 1: CAATCTGAATTCCGGTCTCCC
DNA 2: TGGTGGCTACGACGGGATT
B20: UCCAGUU (DNA:RNA)
RNA: B1 RNA with A26C, C28A, C29G, G30U, A31U
DNA 1: CAATCTGAATTCCGGTCTCCC
DNA 2: TGGTGGCTACGACGGGATT

target: T1, RBFOX1 RRM RbFoxmut (Fox-RRM*); assay: EMSA; HiTS-Eq, 1 nM pool, 10 min; buffer printed only for the single-RNA assays: 10 mM Tris pH 7.5, 150 mM NaCl, 3.4 mM EDTA, 0.001% NP-40, 30 C; settings: tags: His6 N-terminal (pET28a); label: 5' 32P
Procedure, shortened: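 A pool of RNA with 7 randomized nucleotides, 5′-radiolabelled and with DNA-annealed flanks, was equilibrated at 1 nM for 10 min in 50 µL with purified RbFox RRM, wild type or mutant, across increasing protein concentrations. Free RNA was separated by 8% native PAGE, excised, reverse-transcribed, barcoded by PCR and sequenced. Relative association constants were obtained from read-count changes of each RNA species versus the control reaction and normalised to the cognate motif.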

First: B1
Second: B2
The binding signal of the first is higher: 0.066 KA relative to UGCAUGU for the first, 0.0504 KA relative to UGCAUGU for the second.

Compared with B3, B4 is higher in binding signal: 0.0829 KA relative to UGCAUGU for the first, 0.118 KA relative to UGCAUGU for the second.

First: B5
Second: B6
The binding signal of the first is higher: 0.127 KA relative to UGCAUGU for the first, 0.0677 KA relative to UGCAUGU for the second.

Compared with B7, B8 is lower in binding signal: 0.686 KA relative to UGCAUGU for the first, 0.0545 KA relative to UGCAUGU for the second.

First: B9
Second: B10
The binding signal of the first is higher: 0.485 KA relative to UGCAUGU for the first, 0.072 KA relative to UGCAUGU for the second.

First: B11
Second: B12
The binding signal of the first is higher: 0.634 KA relative to UGCAUGU for the first, 0.119 KA relative to UGCAUGU for the second.

Compared with B13, B14 is lower in binding signal: 0.141 KA relative to UGCAUGU for the first, 0.0831 KA relative to UGCAUGU for the second.

First: B15
Second: B16
The binding signal of the first is higher: 0.856 KA relative to UGCAUGU for the first, 0.11 KA relative to UGCAUGU for the second.

Compared with B17, B18 is lower in binding signal: 0.115 KA relative to UGCAUGU for the first, 0.0312 KA relative to UGCAUGU for the second.

First: B19
Second: B20
The binding signal of the first is higher: 0.266 KA relative to UGCAUGU for the first, 0.0717 KA relative to UGCAUGU for the second.
